{
  "source": "the supplement of paper PMC11417369",
  "note": "± gives the standard deviation of the averaged measurements. Over roughly 25,000 sequences, “ln(normalized median fluorescence intensity)” has its median near 8.9; the highest 2% begin near 10. What follows is part of a selection rich in the highest values, with near analogues and random picks from the rest.",
  "data": [
    {"system": "PfAP2-LT AP2 domain (GST-tagged)", "test": "gcPBM binding intensity (ln(normalized median fluorescence intensity)); higher = stronger DNA binding", "summary_of_the_method": "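After 1 h on an Agilent 4 × 180k array of primer-extended double-stranded 36-bp intergenic genomic probes and negative controls, bound GST-tagged P. falciparum DNA-binding domains were detected with Alexa488 anti-GST antibody and scanned at 488 nm. The domains had been expressed in E. coli, and binding took place in 1× PBS with 1% milk, 0.2 mg/ml BSA, 0.5% salmon testes DNA and 0.03% Triton X-100. Binding intensity is the highest Masliner-normalised natural-log median intensity across replicate spots of either probe orientation.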", "values": [
      {"sequence": "AAAAAAAAAAAAAAAAAAAAAAAAATATATATATAT [CACACA_negctrl_site436]", "gcPBM binding intensity (ln)": "9.25 ± 0.27"},
      {"sequence": "AATTAACAAAGACACACACACACACGCACAAAAAAA [CACACA_site6388]", "gcPBM binding intensity (ln)": 10.2},
      {"sequence": "CATATAAAAGGACACACACACACATATAAATATGTA [CACACA_site6568]", "gcPBM binding intensity (ln)": "9.88 ± 0.3"},
      {"sequence": "AAGCAAACATATTAATGTACACACACCCACACACAA [XGTACX_site5806]", "gcPBM binding intensity (ln)": "9.95 ± 0.46"},
      {"sequence": "TTTATACATACATTCGTGCACATACGTATAACATAT", "gcPBM binding intensity (ln)": "9.07 ± 0.37"},
      {"sequence": "ATAAGATTATACAATTGTACGTTGTTCAAGATAAGG [XGTACX_site191]", "gcPBM binding intensity (ln)": "8.8 ± 0.42"},
      {"sequence": "TCTTTTTTTTTTTATTGTACAAGAAAAGGAAAAAAT [XGTACX_site3717]", "gcPBM binding intensity (ln)": "8.05 ± 0.31"},
      {"sequence": "AAAAAAAAAACAAATACACACGCACCCAAAAAAAAA [CACACA_site8166]", "gcPBM binding intensity (ln)": "9.61 ± 0.18"},
      {"sequence": "CACAAAAAGAAACACACACACATATATATATATATA [CACACA_site999]", "gcPBM binding intensity (ln)": "10 ± 0.37"},
      {"sequence": "TATAGATACATATACACACACACACCGACATATATA [CACACA_site9138]", "gcPBM binding intensity (ln)": "10.2 ± 0.14"},
      {"sequence": "ATGATTATTTTAAAAAGTACTAATTATTATTTTTTT [XGTACX_site7242]", "gcPBM binding intensity (ln)": "8.34 ± 0.47"},
      {"sequence": "TTAGGCAAGGCGGGGGGTACGTTTTTATATAATTAT [XGTACX_site8029]", "gcPBM binding intensity (ln)": "10.2 ± 0.14"},
      {"sequence": "CATAAAAATATTAATAAACACACAATCAGATATTGA [CACACA_site9032]", "gcPBM binding intensity (ln)": "8.87 ± 0.45"},
      {"sequence": "ACCCTATATGTAACTACACACCGCATATTGTTTACT [CACACA_site3071]", "gcPBM binding intensity (ln)": "9.46 ± 0.42"},
      {"sequence": "CAACAACAAAAAAAAAAATAATAATAATAAAAAATA [TGCATGCA_negctrl_site271]", "gcPBM binding intensity (ln)": "8.71 ± 0.5"},
      {"sequence": "TATACAGGAATATTTTTACACACTAATAATTATAAA [CACACA_site8477]", "gcPBM binding intensity (ln)": "8.73 ± 0.5"},
      {"sequence": "AAAAATTTGGCATACACACACACACCCACACCCACA [CACACA_site587]", "gcPBM binding intensity (ln)": "10.03 ± 0.042"},
      {"sequence": "TATATCTATAATATTACACACATATATTTATATTTT [CACACA_site7595]", "gcPBM binding intensity (ln)": "8.95 ± 0.33"},
      {"sequence": "TAATTTTTGAAACACACACACATATATATATATATA [CACACA_site94]", "gcPBM binding intensity (ln)": "9.885 ± 0.0071"},
      {"sequence": "AAATAAATAAATTAACGTACATAATAACATTAATAT [XGTACX_site8567]", "gcPBM binding intensity (ln)": "8.86 ± 0.47"},
      {"sequence": "AAAATTGGTGAAAATGAAAATATGATTATATGTATA [XGTACX_negctrl_site505]", "gcPBM binding intensity (ln)": "8.56 ± 0.53"},
      {"sequence": "TATTTTTTTGTGTTTGGTACACACGTTATAAAAAAT [XGTACX_site2655]", "gcPBM binding intensity (ln)": "8.8 ± 0.36"},
      {"sequence": "TATGTAACCTGTTTTACACACCCCCACCCCCCTCTT [CACACA_site319]", "gcPBM binding intensity (ln)": "10.09 ± 0.05"},
      {"sequence": "AAATAACAAATTTTTAAAATGTATATATATATATAT [TGCATGCA_negctrl_site219]", "gcPBM binding intensity (ln)": "9.51 ± 0.12"},
      {"sequence": "AAATAACACATATATACACACATATAAATATAATAT [CACACA_site2692]", "gcPBM binding intensity (ln)": "9.29 ± 0.34"},
      {"sequence": "ATACACACATATATGTGTACATATACATATATATAT [XGTACX_site6744]", "gcPBM binding intensity (ln)": "9.88 ± 0.32"},
      {"sequence": "CATCCGTTGATATATGCATGCATATTGTTATTACCA [TGCATGCA_site868]", "gcPBM binding intensity (ln)": "9.11 ± 0.36"},
      {"sequence": "AACACCCAAAAACACACACACATACATACATACATA [CACACA_site4411]", "gcPBM binding intensity (ln)": "9.8 ± 0.23"},
      {"sequence": "TTAGAAACATTGAAAGCATGCAATATTACTTTATAC [TGCATGCA_site522]", "gcPBM binding intensity (ln)": "8.82 ± 0.28"},
      {"sequence": "ACATGAAGATATTTTTGTCCGTACAAATTCATATGA [XGTACX_site1837]", "gcPBM binding intensity (ln)": "8.66 ± 0.23"},
      {"sequence": "ATATTTTTATTTAAACGTACATACACGTTGAAAAGA [XGTACX_site4567]", "gcPBM binding intensity (ln)": "8.43 ± 0.4"},
      {"sequence": "ATATGCTATTTACTAGTGCAAAATATTTAAAATATG [GTGCAC_site9517]", "gcPBM binding intensity (ln)": "8.61 ± 0.36"},
      {"sequence": "AACATATAAAAATATGCACACACAGGAATACAAACA [CACACA_site8127]", "gcPBM binding intensity (ln)": "9.89 ± 0.45"},
      {"sequence": "AAAATGAACTCACGAGCACACACACCCATATATATA [CACACA_site8247]", "gcPBM binding intensity (ln)": "9.72 ± 0.25"},
      {"sequence": "ACAACACATATTCATCGTACATGTATTAGGAAGACA [XGTACX_site1859]", "gcPBM binding intensity (ln)": "9.04 ± 0.42"},
      {"sequence": "ATATGGAATAATACGCGTACACACATATATATATTA [XGTACX_site307]", "gcPBM binding intensity (ln)": "9.34 ± 0.3"},
      {"sequence": "AAAATATGTAGCTACACACACATAAACAAAATAACA [CACACA_site1007]", "gcPBM binding intensity (ln)": "9.41 ± 0.3"},
      {"sequence": "GTTACACCAACAAACACACACACACCCACCCACAAA [CACACA_site2427]", "gcPBM binding intensity (ln)": "10.3 ± 0.16"},
      {"sequence": "AATGATCATATATACACACACACAAAAAAAAAAAAA [CACACA_site4009]", "gcPBM binding intensity (ln)": "9.6 ± 0.45"},
      {"sequence": "ATCAAGCACGAACACACACACACACGCACGCCCACA [CACACA_site6308]", "gcPBM binding intensity (ln)": "10.3 ± 0.3"},
      {"sequence": "ACATTCTATACATACACACCCACACCCAAAAAAAAA [CACACA_site863]", "gcPBM binding intensity (ln)": "9.59 ± 0.042"},
      {"sequence": "TATATTATTAATTAGGGTACAAAAAAAAAATTTTTT [XGTACX_site7762]", "gcPBM binding intensity (ln)": "8.3 ± 0.48"},
      {"sequence": "TCTCATAGTAGACACACACACACACGCACATATATA [CACACA_site6916]", "gcPBM binding intensity (ln)": "10.1 ± 0.31"},
      {"sequence": "AAAAAAAATCAAATGGGTACTTATTCTTAATAATAT [XGTACX_site3792]", "gcPBM binding intensity (ln)": "8.61 ± 0.33"},
      {"sequence": "TAGATACATAAACACACACACACATACATATATACA [CACACA_site9139]", "gcPBM binding intensity (ln)": "10.2 ± 0.23"},
      {"sequence": "TATACATATACATATACACACACACCCATAAATAAA [CACACA_site8372]", "gcPBM binding intensity (ln)": "9.8 ± 0.22"},
      {"sequence": "CTTATATATACATATACACACACACCCATATATATA [CACACA_site8705]", "gcPBM binding intensity (ln)": "9.59 ± 0.13"},
      {"sequence": "TGAAAAAAAAAATACACACACGAGTTGTTATACATA [CACACA_site7486]", "gcPBM binding intensity (ln)": "9.09 ± 0.43"},
      {"sequence": "TTATGAATACTTCAAGTGCATTTATTTTATATGACA", "gcPBM binding intensity (ln)": "8.63 ± 0.48"},
      {"sequence": "AATAGAATAATCCTTACACACACACGCGCACGAATA [CACACA_site6365]", "gcPBM binding intensity (ln)": "9.78 ± 0.31"},
      {"sequence": "TTTTTCAGAAAAGAAACACACATATATATATTTATA [CACACA_site2372]", "gcPBM binding intensity (ln)": "8.56 ± 0.43"},
      {"sequence": "TCATAGTATAAACACACACACACACCCATATATATA [CACACA_site8512]", "gcPBM binding intensity (ln)": "10.1 ± 0.31"},
      {"sequence": "AAAAAAAAAAAAAACACACACATATCTATAATATAT [CACACA_site7481]", "gcPBM binding intensity (ln)": "9.35 ± 0.44"},
      {"sequence": "AAAAAAAAAAGAAACACACACATATATATATAGAAT [CACACA_site1777]", "gcPBM binding intensity (ln)": "9.44 ± 0.39"},
      {"sequence": "CTGTTTTTGTTTTAAAGTACATTGTTCAATATACAT [XGTACX_site5288]", "gcPBM binding intensity (ln)": "8.82 ± 0.43"},
      {"sequence": "TAAACATACCTATACACACACACACGCACACGCACA [CACACA_site6372]", "gcPBM binding intensity (ln)": "10.22 ± 0.042"},
      {"sequence": "CATAAAAATGAACATACACACATATATATATATATA [CACACA_site2498]", "gcPBM binding intensity (ln)": "9.8 ± 0.17"},
      {"sequence": "TTTTTTAAGTAATGAAATGATTTTCTTATAGAATAA [GTGCAC_negctrl_site395]", "gcPBM binding intensity (ln)": "7.96 ± 0.36"}
    ]}
  ]
}
